# In PubChem BioAssay (NCI):
# This is part of a sample that, as a whole, favours compounds with a hit. Of some 79,000 tested, about 15% had one in any assay. Values without a mark were called inactive. Activity calls are given as the source filed them. No stated cut-off is given here; in the data, active means growth inhibition above about 70%; inactive means the rest.
# Tests used:
# [1] = NCI Yeast Anticancer Drug Screen. Data for the rad50 strain (AID 155);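 further: 0% = growth of vehicle-only cultures of the same strain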; settings: S. cerevisiae rad50 strain growth inhibition, active compounds read high
# Summary of the method: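 Yeast carrying a defined DNA repair defect were exposed to test compounds, and growth was compared with vehicle-treated controls to give percent inhibition.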
# [2] = NCI Yeast Anticancer Drug Screen. Data for the mec2-1 strain (AID 157); settings: S. cerevisiae mec2-1 strain, active compounds read high
# Summary of the method: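 Each compound was tested on mec2-1 yeast, a strain altered in DNA damage repair or cell cycle control. Growth inhibition is reported relative to vehicle.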
# [3] = NCI Yeast Anticancer Drug Screen. Data for the sgs1 mgt1 strain (AID 161);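 further: 0% = growth of cultures given vehicle only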; settings: S. cerevisiae sgs1 mgt1 strain, active compounds read high
# Summary of the method: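 Read-out: growth inhibition vs vehicle controls. Cells: mutant yeast strain deficient in DNA damage repair.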
# [4] = NCI Yeast Anticancer Drug Screen. Data for the cln2 rad14 strain (AID 165);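 further: 0% = growth equal to vehicle treated cultures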; settings: S. cerevisiae cln2 rad14 strain, active compounds read high
# Summary of the method: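 Test compounds were added to cln2 rad14 yeast cultures; inhibition of growth was then determined by comparison with vehicle treatment.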
# [5] = NCI Yeast Anticancer Drug Screen. Data for the bub3 strain (AID 167); settings: S. cerevisiae bub3 mutant strain, active compounds read high
# Summary of the method: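 Compounds were applied to a genetically altered yeast strain carrying a cell-cycle control defect. Growth inhibition was scored against vehicle-treated controls.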
# [6] = NCI Yeast Anticancer Drug Screen. Data for the mlh1 rad18 strain (AID 175); settings: S. cerevisiae mlh1 rad18 strain growth inhibition, active compounds read high
# Summary of the method: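 Inhibition values reflect reduced growth of mutant yeast versus vehicle-treated controls following compound exposure; the mutations affect DNA damage repair.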
# [7] = at 5.0 µM (retest, dose inferred, filed as 0.5)
# [8] = at 50.0 µM (retest, dose inferred, filed as 5.0)
SMILES,"growth inhibition [1, 7]","growth inhibition [1, 8]",growth inhibition ([1]; at 50.0 µM),"growth inhibition [2, 7]","growth inhibition [2, 8]",growth inhibition ([2]; at 50.0 µM),"growth inhibition [3, 7]","growth inhibition [3, 8]",growth inhibition ([3]; at 50.0 µM),"growth inhibition [4, 7]","growth inhibition [4, 8]",growth inhibition ([4]; at 50.0 µM),"growth inhibition [5, 7]","growth inhibition [5, 8]",growth inhibition ([5]; at 50.0 µM),"growth inhibition [6, 7]","growth inhibition [6, 8]",growth inhibition ([6]; at 50.0 µM)
c1cc[c]([Pb]([S]c2nc3ccccc3[nH]2)([c]2ccccc2)[c]2ccccc2)cc1,99% (active),99% (active),91.4% (active),100% (active),99% (active),92.7% (active),99% (active),99% (active),92.2% (active),99% (active),99% (active),91.8% (active),99% (active),99% (active),91.3% (active),99% (active),99% (active),90.3% (active)
CN1C(=O)C2(C)SSC1(C)C(=O)N2C,45%,95% (active),97.2% (active),27%,95% (active),93.8% (active),43%,96% (active),97.5% (active),10%,85% (active),87.7% (active),17%,93% (active),95.5% (active),57%,97% (active),98.6% (active)
C[C@H]1CC[C@@]2(NC1)O[C@H]1C[C@H]3[C@@H]4CC[C@H]5C[C@@H](O)CC[C@]5(C)[C@H]4CC[C@]3(C)[C@H]1[C@@H]2C,42%,96% (active),92.2% (active),27%,98% (active),93.8% (active),66%,99% (active),93.5% (active),54%,98% (active),91.5% (active),64%,99% (active),92.5% (active),33%,98% (active),86.8% (active)
CC1=C2C(=CC(C)(C)[C@@H]2O)C(=O)[C@](C)(O)C12CC2,44%,92% (active),80.6% (active),12%,96% (active),89.8% (active),53%,91% (active),80.8% (active),23%,90% (active),84.8% (active),12%,39%,7.1%,35%,91% (active),78.3% (active)
COC(=O)C1=C(C(=O)OC)C2(OC(C)=O)c3ccccc3-c3ccccc3C12 (configuration not stated),72% (active),98% (active),90.2% (active),92% (active),99% (active),93.5% (active),43%,98% (active),91.6% (active),86% (active),99% (active),89.6% (active),92% (active),98% (active),90.2% (active),73% (active),99% (active),91.2% (active)
C[CH2][Sn]1([CH2]C)[O]S(=O)(=O)[O]1,15%,77% (active),70.2% (active),12%,95% (active),76.5% (active),12%,93% (active),25.4%,22%,56%,60.2%,13%,92% (active),45.1%,12%,88% (active),53.9%
O=C(N/N=C/c1cc(Br)cc(Br)c1[O-])c1ccccc1O.O=C(N/N=C/c1cc(Br)cc(Br)c1[O-])c1ccccc1O.[Co+2],93% (active),97% (active),94.6% (active),95% (active),96% (active),95.7% (active),91% (active),98% (active),94.8% (active),82% (active),97% (active),92.5% (active),90% (active),97% (active),95.5% (active),95% (active),96% (active),96% (active)
CCCC[As](CCCC)SC1CCC2(C)C(=CCC3C4CCC(=O)C4(C)CCC32)C1 (configuration not stated),16%,92% (active),95.7% (active),6%,87% (active),83.6% (active),21%,76% (active),97% (active),5%,64%,82.3% (active),3%,87% (active),84% (active),13%,88% (active),98.8% (active)
CC(=O)NNc1ccccc1,6%,44%,62.5%,2%,52%,66.2%,9%,53%,68.3%,2%,65%,40%,7%,89% (active),87% (active),14%,84% (active),90.7% (active)
CC[S+](C)c1ccc(-c2c3nc(c(-c4ccc([S+](C)CC)cc4)c4ccc([nH]4)c(-c4ccc([S+](C)CC)cc4)c4nc(c(-c5ccc([S+](C)CC)cc5)c5ccc2[nH]5)C=C4)C=C3)cc1 (configuration not stated),95% (active),95% (active),86.8% (active),98% (active),97% (active),90.7% (active),73% (active),97% (active),91.8% (active),56%,96% (active),89.5% (active),94% (active),96% (active),89% (active),96% (active),95% (active),88.5% (active)
[Pt].c1ccc([PH+](c2ccccc2)c2ccccc2)cc1.c1ccc([PH+](c2ccccc2)c2ccccc2)cc1.c1ccc([PH+](c2ccccc2)c2ccccc2)cc1.c1ccc([PH+](c2ccccc2)c2ccccc2)cc1,31%,62%,68.5%,27%,61%,42.7%,40%,82% (active),62.3%,49%,55%,64%,42%,54%,62.5%,27%,86% (active),41.5%
N#CSCC(=O)O (tested in a mixture with another compound),2%,-6%,0.5%,2%,4%,7.4%,3%,5%,5.85%,-4%,3%,25.1%,-3%,-3%,6.3%,0%,-6%,-7.75%
NC[CH2][Sn]([c]1ccccc1)([CH]1CCCCC1)[CH]1CCCCC1,99% (active),98% (active),99% (active),100% (active),99% (active),98.7% (active),100% (active),99% (active),93.3% (active),98% (active),98% (active),97.5% (active),98% (active),98% (active),98.5% (active),100% (active),98% (active),98.9% (active)
Cc1ccc2c(c1)N(CCN(CCCl)CCCl)c1c(ccc3ccccc13)S2,0%,83% (active),90.2% (active),-1%,87% (active),67.2%,-9%,84% (active),93.4% (active),-6%,79% (active),75.4% (active),-1%,82% (active),34.7%,11%,84% (active),91.9% (active)
O=[N+]([O-])c1ccc2c3c(cccc13)CC2,15%,86% (active),6.7%,3%,32%,9.15%,11%,84% (active),0.9%,-1%,48%,-4.15%,6%,54%,19.9%,25%,90% (active),18.4%
CC(C)c1cc([N+](=O)[O-])cc([N+](=O)[O-])c1O,9%,88% (active),82.4% (active),-20%,90% (active),62.1%,1%,87% (active),86.1% (active),8%,82% (active),58%,-4%,85% (active),55.5%,6%,90% (active),80.7% (active)
CN(C)N(P(N)(Cl)(c1ccccc1)c1ccccc1)P(N)(Cl)(c1ccccc1)c1ccccc1,13%,90% (active),63.2%,22%,97% (active),54.5%,-221%,96% (active),44.9%,0%,88% (active),58.5%,4%,88% (active),49.5%,25%,96% (active),50.6%
O=C(c1ccccc1)c1cc(CN(CCCl)CCCl)c(O)cc1O,0%,32%,54.3%,-17%,43%,17.9%,7%,75% (active),43%,-2%,-1%,13.2%,-6%,-4%,29.3%,11%,86% (active),80.3% (active)
CC1=C(N2CC2)C(=O)c2nc3n(c2C1=O)CCC3OC(=O)CCl (configuration not stated),28%,61%,46.5%,6%,47%,57%,18%,60%,72.2% (active),5%,31%,57.9%,24%,19%,6%,23%,67%,66.1%
